High-throughput results: PubChem BioAssay, several laboratories
Rows were chosen to be rich in hits. Some 2.4% of all compounds tested hit in one or more screens of this group.
Platelet DG rel: inhibitors of platelet dense granule secretion, primary screen, cell-based, MLPCN, human platelets; human platelet-rich plasma, SFLLRN dense granule ATP release, luminescence; inhibition, %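 (compounds screened at 7.5 µM in platelet-rich plasma)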; hit rate 0.22% among 300,000; AID 1663, 2009;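 active = mean replicate score, as percent of positive control, at or above 50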
SENP7 block: SENP7 protease inhibitors, primary screen, biochemical, luminescence, uHTS; Sentrin-specific protease 7 (Homo sapiens), Q9BQF6; recombinant SENP7, Z-RLRGG-aminoluciferin luminescence, 40 min; inhibition, % at 5 µM; hit rate 1.5% among 330,000;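 active = inhibition above about 50% at the single test dose, limit read from the data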;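 also: plate controls were DMSO with enzyme for no effect and no enzyme buffer wells for full effect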
SENP6 block: SENP6 protease inhibitors, primary screen, biochemical, luminescence, uHTS; Recombinant SENP6 catalytic domain, aminoluciferin luminescence; inhibition, % at 10 µM; AID 2599, 2010; Sentrin-specific protease 6 (Homo sapiens), Q9GZR1; hit rate 1.8% among 330,000;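 active = inhibition above about 50% at the single tested dose, limit read from the data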;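 also: plate controls were DMSO wells with enzyme for no effect and DMSO wells lacking enzyme for full effect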
Target sequence (Q9GZR1 628-1112 limits assumed): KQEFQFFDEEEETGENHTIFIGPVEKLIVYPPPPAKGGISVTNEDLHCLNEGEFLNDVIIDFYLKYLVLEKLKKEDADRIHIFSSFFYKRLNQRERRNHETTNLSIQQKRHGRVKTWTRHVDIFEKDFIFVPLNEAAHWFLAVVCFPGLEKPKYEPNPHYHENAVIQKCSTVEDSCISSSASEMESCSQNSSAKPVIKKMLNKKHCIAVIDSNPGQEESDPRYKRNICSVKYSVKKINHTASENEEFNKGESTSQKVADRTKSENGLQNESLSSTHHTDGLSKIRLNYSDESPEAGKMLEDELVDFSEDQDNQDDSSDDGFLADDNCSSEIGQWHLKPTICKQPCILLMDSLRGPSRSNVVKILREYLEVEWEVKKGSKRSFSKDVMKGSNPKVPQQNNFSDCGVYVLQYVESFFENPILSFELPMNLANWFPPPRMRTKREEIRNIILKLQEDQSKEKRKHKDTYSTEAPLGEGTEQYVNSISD
SENP8 block-1: SENP8 protease inhibitors, primary screen, biochemical, luminescence | Sentrin-specific protease 8 (Homo sapiens), Q96LD8 | purified SENP8, Z-RLRGG-aminoluciferin cleavage | inhibition, % at 10 µM | hit rate 1.2% among 330,000; in the data active = inhibition above about 50%
SENP8 block-2: human SENP8 protease inhibitors, primary screen, biochemical, fluorescence, Nedd8 protein substrate, uHTS | Sentrin-specific protease 8 (Homo sapiens), Q96LD8 | recombinant SENP8 | inhibition, % at 20 µM | hit rate 0.64% among 360,000 | AID 602440, 2012; in the data active = inhibition mostly above about 40%, no sharp cut-off; inactive = mostly below about 27%
Numbers without * were called inactive; x = not tested or not shown.

SMILES	Platelet DG rel	SENP7 block	SENP6 block	SENP8 block-1	SENP8 block-2
CCCCCCCCN1C(=O)[C@H](CC(=O)N2CCSCC2)C[C@@]2(C(=O)OC)CC(C)(C)CC=C12	x	x	x	x	15
Cc1ccccc1C(=O)Nc1sc2c(c1C(=O)O)CCC2	-4	-8	70*	57*	-56
Nc1ccc(N2CCN(c3ccc(Cl)c(Cl)c3)CC2)cc1	0	7	4	-9	41*
COC(=O)N(C)C[C@@H]1OCc2cnnn2CCCC(=O)N([C@H](C)CO)C[C@@H]1C	x	x	x	x	25
O=C(Nc1ccc(Cl)c(Cl)c1)Nc1nccs1	7	26	65*	36	29
Cc1noc(C)c1NC(=O)N(C)C[C@H]1OCCCC[C@@H](C)Oc2ccc(NS(=O)(=O)c3ccccc3)cc2C(=O)N([C@H](C)CO)C[C@@H]1C	x	x	x	x	13
COc1cccc(NC(=O)Nc2nc(SC(C)(C)C)ns2)c1	-6	10	-10	-23	7
CCOC(=O)c1c(C)[nH]c(N=Nc2ccc(OC)cc2)c1C	8	17	61*	33	49*
CCOC(=O)CNS(=O)(=O)c1cc(-c2n[nH]c(=O)c3ccccc23)ccc1C	51*	x	x	x	23
Cc1c(C#N)c(O)[nH]c(=O)c1N=Nc1ccc(Br)cc1C(=O)O	5	x	x	x	46*
CC(=O)N(C)C1=C(O)c2ccccc2C(=O)C1=O	4	14	15	-1	85*
Nc1nc(NCCO)nc(NC2CCCCC2)c1[N+](=O)[O-]	-23	-11	-36	-13	18
CCNC(=O)C1CCCN(C(=O)c2cccc(C(F)(F)F)c2)CC1 (stereo not given)	x	x	x	x	10
COc1ccc(NC(=O)COc2cccc3c2CCNC3=O)cc1	2	-2	6	-3	12
COc1ccc(N=Nc2ccc(N)nc2N)cc1	5	78*	78*	73*	4
CC1CN=C(N(C(=S)Nc2ccccc2)c2cccc(C(F)(F)F)c2)S1 (stereo not given)	-1	-10	-22	-13	10
N#CC1=C2SCN(Cc3ccco3)CN2C(=O)CC1c1c(F)cccc1Cl (stereo not given)	-2	6	0	11	36*
COc1ccccc1CNC(=O)c1c(N)n(CCCN2CCOCC2)c2nc3ccccc3nc12	-16	x	x	x	-291
C[C@@H]1CCCCO[C@H](CN(C)S(=O)(=O)c2cccs2)[C@@H](C)CN([C@H](C)CO)C(=O)c2cc(NC(=O)C3CCCCC3)ccc2O1	x	x	x	x	8
FC(F)(F)c1ccc(-c2nc3ccccc3s2)cc1	x	x	x	x	-27
C(=N\Nc1nc2ccccc2s1)/c1ccc2c(c1)OCO2	2	89*	67*	55*	-238
Fc1ccc(-n2nnc(-c3ccccc3)n2)cc1	4	-6	7	-1	21
Cc1cc(C=O)c(C)n1-c1ccc(NC2CCCC2)c([N+](=O)[O-])c1	-1	5	-10	0	42*
Cc1cc(N=Nc2ccc(Cl)cc2)cc(CN2CCCC2)c1O	2	-11	-6	-7	43*
CC1(C)OC(=O)N(NCc2ccccc2)C1(C)O (stereo not given)	2	-1	15	-7	19
SMILES	Platelet DG rel	SENP7 block	SENP6 block	SENP8 block-1	SENP8 block-2
Cc1ccc(NC(=O)C2COc3ccccc3O2)cc1 (stereo not given)	-6	-22	0	0	18
Cc1nn(-c2ccc(N3CCCCC3)nn2)c(C)c1CCC(=O)Nc1ccc(F)cc1	-6	7	-3	-3	-8
COc1ccc(/C=C2\CC/C(=C\c3ccc(OC)c(OC)c3)C2=O)cc1OC	2	-4	4	-2	23
COC(=O)CCC(=O)OC1(C)C(=O)C2=CN(CCCCO)C(c3ccc(OC)cc3)=CC2=C(Br)C1=O (stereo not given)	0	13	47	8	x
COc1ccc(/C=N\n2nnc3ccccc32)cc1	23	90*	97*	94*	-6
NC(=O)C1CCN(C2=C(NS(=O)(=O)c3ccc(Cl)cc3)C(=O)c3ccccc3C2=O)CC1	5	15	6	6	44*
CCCc1cnc(N2CCN(S(=O)(=O)c3cccs3)CC2)nc1	14	-9	-4	-9	-1
N#CCCN(C(=O)COC(=O)C1CCN(S(=O)(=O)c2ccc3c(c2)OCCO3)CC1)c1ccccc1	-4	0	2	3	14
CC(OC(=O)CNC(=O)C12CC3CC(CC(C3)C1)C2)C(=O)Nc1ccc(N2CCOCC2)cc1 (stereo not given)	85*	-1	-2	4	35
